Compound activity from PubChem BioAssay.
UHRF1 binding – blocks human UHRF1 binding to methylated DNA; actives 0.75% (n = 370,000); Q96T88; inhibition, % at 4.4 µM; UHRF1 binding to methylated oligo, TR-FRET; in the data active = inhibition above about 21%;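 note: UHRF1 SRA domain binding a hemimethylated CpG hairpin DNA probe; 0% = median of test compound wells and 100% = reference inhibitor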
Target sequence (Q96T88 whole entry, looked up, the tested form may be a part): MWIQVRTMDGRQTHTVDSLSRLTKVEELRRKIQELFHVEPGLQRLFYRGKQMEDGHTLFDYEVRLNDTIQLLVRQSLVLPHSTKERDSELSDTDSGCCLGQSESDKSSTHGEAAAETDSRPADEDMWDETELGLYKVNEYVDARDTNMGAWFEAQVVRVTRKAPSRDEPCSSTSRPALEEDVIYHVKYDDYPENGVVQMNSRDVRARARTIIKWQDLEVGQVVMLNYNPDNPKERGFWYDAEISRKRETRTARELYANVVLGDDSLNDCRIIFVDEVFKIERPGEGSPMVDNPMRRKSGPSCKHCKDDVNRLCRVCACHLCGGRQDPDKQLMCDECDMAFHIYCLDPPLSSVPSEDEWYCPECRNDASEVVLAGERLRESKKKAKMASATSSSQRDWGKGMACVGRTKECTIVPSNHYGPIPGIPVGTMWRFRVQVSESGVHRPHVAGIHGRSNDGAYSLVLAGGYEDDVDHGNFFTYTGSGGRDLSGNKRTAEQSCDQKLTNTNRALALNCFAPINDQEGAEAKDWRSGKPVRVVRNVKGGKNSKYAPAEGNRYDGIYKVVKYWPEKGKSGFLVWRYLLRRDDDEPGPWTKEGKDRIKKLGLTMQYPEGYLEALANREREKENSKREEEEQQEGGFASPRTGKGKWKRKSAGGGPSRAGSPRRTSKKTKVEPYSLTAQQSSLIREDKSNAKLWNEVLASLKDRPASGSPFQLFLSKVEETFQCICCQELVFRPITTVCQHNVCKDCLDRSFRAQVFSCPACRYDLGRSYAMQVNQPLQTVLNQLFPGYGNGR
PfM18AAP inh – blocks P. falciparum M18 aspartyl aminopeptidase. recombinant PfM18AAP, H-Glu-NHMec fluorogenic cleavage. inhibition, % at 7.35 µM. actives 1.2% (n = 290,000). AID 1822;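 active = inhibition above the campaign mean inhibition over all tested compounds plus 3 SD, cut at about 28% in these data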;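 note: 0% = plate median of test compound wells and 100% = 2 mM ZnCl2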
MBD2 inh – blocks human MBD2 binding to methylated DNA | actives 0.31% (n = 370,000) | inhibition, % at 4.4 µM | TR-FRET, MBD2 binding to methylated oligonucleotide | Q9UBB5 | AID 686964; in the data active = inhibition above about 13%
PRMT1 FP inh – blocks human protein arginine methyltransferase 1; Q99873; recombinant PRMT1, activity-based probe fluorescence polarization; inhibition, % at 2.79 µM; actives 1.3% (n = 370,000);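 active = inhibition above about 21% made by adding two undisclosed values, limit read from the data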
PfGluPho inh – PfG6PD (Plasmodium falciparum) enzyme inhibition; PfGluPho enzyme, NADPH resazurin-diaphorase fluorescence; inhibition, % at 20 µM; actives 0.78% (n = 350,000);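 active = inhibition reaching at least a set limit at 20 µM in the primary screen, cut at about 59% in these data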;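 note: 0% = DMSO wells with substrate and 100% = DMSO wells lacking glucose-6-phosphate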
PRMT1 inh conf – confirmation of human PRMT1 inhibitors | actives 42% (n = 3,300) | recombinant His-PRMT1, activity-based probe fluorescence polarization | shares compounds with PRMT1 FP inh | AID 687036 | inhibition, % at 2.79 µM;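 active = mean inhibition across replicates above the hit cutoff derived for the earlier primary screen, cut at about 22% in these data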
* = called active by the depositor; · = no result given. An excerpt weighted towards active compounds, which were near 3.3% of everything screened.

SMILES	UHRF1 binding	PfM18AAP inh	MBD2 inh	PRMT1 FP inh	PfGluPho inh	PRMT1 inh conf
CCN(CC)C1CC(=O)N(c2cccc(Cl)c2)C1=O (stereo not drawn)	-1	-22	0	34*	-14	29*
Cc1ccsc1/C=C1\Oc2cc(O)ccc2C1=O	-8	·	-2	40*	-3	30*
Oc1ccccc1/C=N/c1c(-c2ccco2)nc2ccccn12	4	4	-8	27*	3	6
COc1ccc(S(=O)(=O)N2CCN(C(=O)C3CCCO3)CC2)cc1 (stereo not drawn)	0	-4	-5	-2	9	·
CCC1CCC(C(=O)NNC(=O)c2cc(-c3ccco3)[nH]n2)CC1 (stereo not drawn)	4	8	7	83*	6	2
COCCN(C(=O)CCCc1nc2ccccc2s1)c1c(N)n(CC(C)C)c(=O)[nH]c1=O	0	·	4	36*	28	27*
CC(=C/c1ccco1)/C=N/NC(=O)Cc1cccn1C	5	13	2	4	32	·
O=C1NC(=S)SC1=C1CCCCCC1	2	11	-2	32*	-39	0
COc1ccc(Oc2c(Cl)cnn(-c3cc(C)cc(C)c3)c2=O)cc1	1	·	0	-1	·	·
COc1ccc(NS(=O)(=O)c2cccs2)c(OC)c1	7	1	3	1	28	·
CCN1CCN(CC(=O)N2CCCC(C(=O)c3ccc(Oc4ccccc4)cc3)C2)CC1 (stereo not drawn)	4	2	9	7	-4	·
CC1CCCCN1C(=O)CCS(=O)(=O)c1cc2c(cc1Cl)NC(=O)CO2 (stereo not drawn)	-1	-7	1	-1	4	·
COc1ccccc1-c1ccc(SCC(=O)NC2CCCC2)nn1	2	·	-3	-2	4	·
COc1ccccc1N(O)C1CC(=O)N(c2ccc(Br)cc2)C1=O (stereo not drawn)	-6	5	-6	42*	-15	50*
O=C(CSc1nc(O)c(Cc2ccccc2)c(=O)[nH]1)c1ccccc1	0	0	-1	47*	-2	34*
CCN1C[C@@H]2[C@@H]3C(=O)N(Cc4ccccc4)C(=O)[C@@H]3[C@](CC)(C(=O)OC)N2C1=NCc1ccccc1	4	·	10	32*	8	6
COc1cc(NC(=S)NCc2cccnc2)c(OC)cc1Cl	-2	2	-1	0	-2	·
O=C(C1=C(O)C(=O)N(c2nc3ccc(Cl)cc3s2)C1c1ccco1)c1ccco1 (stereo not drawn)	24*	·	10	36*	12	7
CC1=C(C(=O)Nc2ccccc2)C(c2ccc(O)cc2)N2C(=O)CSC2=N1 (stereo not drawn)	3	10	0	26*	5	29*
Cc1cc(C)c2cc3c(N)c(C(=O)N4CCc5ccccc5C4)sc3nc2c1	-12	7	-10	4	16	·
O=C(Nc1cccnc1)c1ccc(N2CCOCC2)c([N+](=O)[O-])c1	-2	6	-4	-1	13	·
CCSc1nnc(-c2ccncc2)o1	-2	-4	2	-2	9	·
O=[N+]([O-])c1cc(-c2csc(NC(CO)c3nc4ccccc4n3CCOCCO)n2)ccc1Cl (stereo not drawn)	0	·	-5	37*	53	10
CCOC(=O)CNC(=O)Cn1cnc2c(cnn2-c2ccc(C)cc2)c1=O	1	-7	2	76*	-3	3
O=C(N/N=C/C=C\c1ccco1)c1cccs1	8	14	3	33*	36	23*
SMILES	UHRF1 binding	PfM18AAP inh	MBD2 inh	PRMT1 FP inh	PfGluPho inh	PRMT1 inh conf
CN(CC(=O)Nc1ccc(N2CCOCC2)cc1)C(=O)CCc1ccccc1Cl	8	·	3	1	-9	·
CC1(C)S[C@@H]2[C@H](NC(=O)[C@H](N)c3ccc(O)cc3)C(=O)N2[C@H]1C(=O)O	8	7	2	1	-11	·
Cc1cccc(-n2c(C)c(-c3ccccc3)[nH]c2=S)c1	0	24	1	34*	47	16
O=C(O)Cc1sc(Nc2ccc(F)cc2)nc1-c1cccs1	-1	29*	-4	31*	30	2
O=c1cc(-c2cccc(Br)c2)oc2cccc(O)c12	-1	·	-4	-3	-3	·
O=C(O)c1cc(=S)nc[nH]1	1	·	6	39*	1	60*
CCN(CC(=O)Nc1ccc(NC(C)=O)cc1)C(=O)c1ccc(COc2ccc(C(C)(C)C)cc2)cc1	-1	·	-2	-7	24	·
O=C(COc1ccccc1)Nc1nc(-c2ccncc2)cs1	1	22	1	35*	22	34*
C[C@@H]1[C@@H](O)C[C@@]2(C[C@H](O)c3ccccc3O2)O[C@H]1c1ccccc1	0	·	-2	-1	·	·
Cc1cc(C)c2[nH]c(=O)c(CN(Cc3cccs3)C(=S)NCc3ccco3)cc2c1	3	0	-4	35*	12	0
On1ccccc1=S	1	·	-5	88*	75*	88*
N#Cc1c(SCc2c(Cl)cccc2Cl)nc(N)[nH]c1=S	-3	·	-3	43*	-14	11
CC(Nc1cc(N2CCOCC2)ccc1[N+](=O)[O-])c1ccccc1 (stereo not drawn)	0	3	-2	3	16	·
Cc1nc(C)c(CCNC(=O)c2ccc(C(F)(F)F)cc2)s1	0	6	0	1	3	·
CC(C)C(=O)N(c1cc2sc(=O)oc2c2ccccc12)S(=O)(=O)c1cccs1	1	-37	2	81*	74*	22*
CC(C)N(C(=O)[C@H]1C[C@H](CC(=O)NCCc2ccccn2)C(=O)N2CCc3c([nH]c4cc(-c5ccco5)ccc34)[C@]12C)C(C)C	-1	·	0	40*	24	1
CCc1c2c(nc3ccc(OC(=O)N4CCC(N5CCCCC5)CC4)cc13)-c1cc3c(c(=O)n1C2)COC(=O)[C@]3(O)CC	-6	·	-9	0	17	·
CCNC(=O)N(C)[C@H]1C[C@H]2c3[nH]c4c(-c5cccc(C)c5)cccc4c3CCN2C(=O)[C@H]1[C@H](C)O	2	·	2	-1	·	·
CN1C[C@@H]2[C@@H]3C(=O)N(C)C(=O)[C@@H]3[C@](C)(C1=O)N2C(=O)c1ccc(Br)cc1	-2	·	4	2	-2	·
CN(C)CCCn1c2c3ccccc3ccc2c2oc(=O)c3ccccc3c21	-24	·	11	29*	-9	1
COC(=O)[C@]12C[C@H](CC(=O)NCc3cccc4ccccc34)C(=O)N(Cc3cccc4ccccc34)C1=C[C@H](C(C)C)O[C@@H]2C1CC1	-2	·	1	-4	·	·
